For experiment [1], the target named is Aldehyde dehydrogenase, mitochondrial (Homo sapiens) (UniProt P05091). Put plainly: qHTS for Inhibitors of the Aldehyde Dehydrogenase Family (ALDH2) Primary screen (AID 2061308). Note: nearly all actives have a fitted effect of over 55% in size.
The target of experiment [2] is Retinaldehyde dehydrogenase 3 (Homo sapiens) (UniProt P47895). Description: qHTS for Inhibitors of the Aldehyde Dehydrogenase Family (ALDH1A3) Primary screen (AID 2061315). Background: Quantitative high-throughput screening tests each substance at several concentrations.

Results filed as inconclusive are left out. Entries that show only a call come without a potency. Calls of active or inactive are those of the source. Calls come from the whole dose curve; as a rule, active = well fitted curve in the direction sought with a large enough effect; inconclusive = small, poorly fitted or top-dose-only effect, or another doubt; inactive = no such curve, though single readings can be large; an effect the other way counts as inactive or inconclusive.

For the molecule `Cn1ccc2cc(-c3ccc4ncnc(NCc5ccc6c(c5)OCO6)c4c3)ccc21`, the Potency entry in experiment [1] and in experiment [2] was “inactive” each time.
Consider `CC1OC2O[C@H]3[C@@H](OCC(O)[C@H]3O)OC(=O)C34CCC(C)(C)CC3C3=CCC5C6(C)CC(O)C(OC7OC(CO)C(O)C(O)C7O[C@@H]7OC[C@H](OC(=O)CC(C)(O)CC(=O)OC1C(OC1OCC(O)C(O)C1O)C2O)[C@@H](O)[C@H]7O)C(C)(CO)C6CCC5(C)C3(C)CC4` (some centres not stated), for which the Potency entry in experiment [1] and in experiment [2] was “inactive” throughout.
Turning to `COc1ccc(C(=O)N(Cc2cccs2)Cc2cccs2)c(O)c1`, the Potency entry in experiment [1] and in experiment [2] was “inactive” each time.
Turning to `O=C(CSc1nc(-c2ccc(F)cc2)nc2c1Cc1ccccc1O2)Nc1ccc(F)cc1`, the Potency result in experiment [1] and in experiment [2] was “inactive” each time.
With `COc1cccc(C2c3c(ncn(-c4cccc(Cl)c4)c3=N)Oc3ccc4ccccc4c32)c1` (configuration not stated), the Potency entry in experiment [1] and in experiment [2] was “inactive” each time.
In the case of `Cc1ccc(-c2cc(C(=O)Nc3ccc(S(N)(=O)=O)cc3)c3ccccc3n2)cc1C`, the Potency result in experiment [1] and in experiment [2] was “inactive” throughout.
`Cc1ccc(OCCn2c(CCNC(=O)c3ccco3)nc3ccccc32)cc1`: the Potency entry in experiment [1] and in experiment [2] was “inactive” each time.
As for `Cc1ccc(NS(=O)(=O)c2cc3c(cc2N(C)CCN(C)C)NC(=O)CC3)cc1C`, the Potency entry in experiment [1] and in experiment [2] was “inactive” throughout.
Consider `CCOc1ccc(CCNC(=O)c2cc3ccccc3n2C)cc1OCC`, for which the Potency result in experiment [1] and in experiment [2] was “inactive” each time.
In the case of `O=C(Cn1nc(C2CC2)ccc1=O)NCCc1ccccc1`, the Potency entry in experiment [1] and in experiment [2] was “inactive” in each case.
For the molecule `O=S(=O)(c1cccc(-c2n[nH]c(=S)n2-c2ccccc2)c1)N1CCCC1`, the Potency entry in experiment [1] and in experiment [2] was “inactive” throughout.
As for `CC(=O)Oc1ccc(C2(c3ccc(OC(C)=O)cc3)Oc3ccccc3NC2=O)cc1`, the Potency entry in experiment [1] and in experiment [2] was “inactive” throughout.
For `O=C(Nc1ncc(Cc2ccccc2)s1)c1ccc(-c2cccc([N+](=O)[O-])c2)o1`, the Potency result in experiment [1] and in experiment [2] was “inactive” in each case.
Regarding `O=C(Nc1cncc(-c2cccnc2)c1)c1cccs1`, the Potency entry in experiment [1] and in experiment [2] was “inactive” each time.
As to `O=S(=O)(c1cccc(C(F)(F)F)c1)N1CCN(S(=O)(=O)c2ccc3c(c2)OCCO3)CC1`, the Potency result in experiment [1] and in experiment [2] was “inactive” throughout.
For `O=C(Nc1ccc(-c2ccccc2)cc1)[C@H](Cc1ccc(O[S+](=O)([O-])c2cccc3cnccc23)cc1)N[S+](=O)([O-])c1cccc2cnccc12`, the Potency result in experiment [1] and in experiment [2] was “inactive” each time.
Turning to `Fc1cc(Nc2nc(-c3ccncc3)nc3ccccc23)ccc1-c1ccc(F)c(F)c1F`, the Potency result in experiment [1] and in experiment [2] was “inactive” in each case.
As for `CCCCN(C)C(=O)Cn1nc(-c2ccc(OC)cc2)ccc1=O`, the Potency result in experiment [1] and in experiment [2] was “inactive” throughout.
`CCOC(=O)c1ccc(NC(=O)CN2CCCCC2)cc1`: the Potency entry in experiment [1] and in experiment [2] was “inactive” throughout.
On to `CCOC(=O)c1csc(-n2nc(-c3ccc(F)c(F)c3)c(Cc3ccc(S(N)(=O)=O)cc3)c2N)n1`, for which the Potency result in experiment [1] and in experiment [2] was “inactive” in each case.
On to `COc1c2c(c(C)c3c1C(=O)OC3)OC1(C)CC(O)C3(O)C(C)(C)OC(=O)CCC3(C)C1C2` (configuration not stated), for which the Potency entry in experiment [1] and in experiment [2] was “inactive” throughout.
`COC(=O)[C@H](Cc1ccc(O[S+](=O)([O-])c2cccc3cnccc23)cc1)N(C)[S+](=O)([O-])c1ccc2cnccc2c1`: the Potency entry in experiment [1] and in experiment [2] was “inactive” throughout.
With `O=[N+]([O-])c1ccccc1S(=O)(=O)N1CCN(S(=O)(=O)c2ccc3c(c2)OCCO3)CC1`, the Potency result in experiment [1] and in experiment [2] was “inactive” throughout.
On to `Cc1cc(C)nc(NC(=S)N2CCN(Cc3cccc4ccccc34)CC2)c1`, for which the Potency entry in experiment [1] and in experiment [2] was “inactive” in each case.
For the molecule `Cc1cc2c(s1)c1cnn(Cc3cccc(C(F)(F)F)c3)c(=O)c1n2C`, the Potency entry in experiment [1] and in experiment [2] was “inactive” in each case.
Turning to `CCCCNc1nc(C)nc2c1nc(C)n2CCC`, the Potency result in experiment [1] and in experiment [2] was “inactive” throughout.
With `O=S(=O)(NCc1ccccc1F)c1ccc(O)c2ncccc12`, the Potency result in experiment [1] and in experiment [2] was “inactive” in each case.
Turning to `Cc1ccc(NS(=O)(=O)c2ccc3c(c2)CC(=O)N3C)cc1C`, the Potency result in experiment [1] and in experiment [2] was “inactive” throughout.
`Cc1cc2c(s1)c1cnn(Cc3cc(C(F)(F)F)cc(Cl)c3F)c(=O)c1n2C`: the Potency result in experiment [1] and in experiment [2] was “inactive” throughout.
For `COc1cc(O)c(C(CC(=O)N2CC(C)NC(C)C2)c2ccc3c(c2)OCO3)c(OC)c1` (configuration not stated), the Potency entry in experiment [1] and in experiment [2] was “inactive” throughout.
Take `CCCn1c(-c2ccc(F)cc2)nc2c(NC3CCN(Cc4ccccc4)C3)nc(C)nc21` (configuration not stated): the Potency entry in experiment [1] and in experiment [2] was “inactive” each time.
Consider `O=C(OCC#CCSc1nnc(-c2cccc3ccccc23)o1)c1cccc(F)c1`, for which the Potency result in experiment [1] and in experiment [2] was “inactive” in each case.
For the molecule `Cc1cccc(Nc2nn3c(=O)c4ccccc4nc3s2)c1`, the Potency entry in experiment [1] and in experiment [2] was “inactive” throughout.
Turning to `c1c[nH]c(CNc2ncnc3ccc(-c4ccoc4)cc23)n1`, the Potency result in experiment [1] and in experiment [2] was “inactive” in each case.
As for `Cc1ccc(S(=O)(=O)Nc2cnccc2C(=O)Nc2ccc(C#N)cc2)cc1`, the Potency result in experiment [1] and in experiment [2] was “inactive” throughout.
`Cc1ccc(S(=O)(=O)Nc2ccccc2C(=O)Nc2nc(-c3ccccc3)cs2)cc1`: the Potency result in experiment [1] and in experiment [2] was “inactive” in each case.
For `CCS(=O)(=O)N1CCC(C(=O)Nc2ccc(S(=O)(=O)Nc3nccs3)cc2)CC1`, the Potency entry in experiment [1] and in experiment [2] was “inactive” in each case.
For `NCCC(=O)Nc1cccc(-c2nn3c(=O)cc(N4CCNCC4)nc3s2)c1`, the Potency entry in experiment [1] and in experiment [2] was “inactive” throughout.
Take `COc1cccc(CNc2ccc(S(=O)(=O)Nc3cccc(N4CCNCC4)c3)cc2)c1O`: the Potency result in experiment [1] and in experiment [2] was “inactive” in each case.
On to `Brc1ccc(-c2csc(N3CCCCC3)n2)cc1`, for which the Potency result in experiment [1] and in experiment [2] was “inactive” throughout.
Take `CC(C)(C)OC(=O)Cc1nnc(-c2cc3ccccc3[nH]2)o1`: the Potency entry in experiment [1] and in experiment [2] was “inactive” throughout.

The values are drawn from PubChem BioAssay (NCATS).
